Shown are actives, neighbours in structure and some others; about 1.3% of the full set was active somewhere.
OPRM1-OPRD1 inv: mu-delta opioid heterodimer inverse agonism; cell-based MOR-DOR heterodimer luminescence; inhibition, % at 9.3 µM; 340,000 compounds, 0.21% hits; in the data active = inhibition above about 22%, passing the limit was not always enough;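 also: 0% = cells with DMSO and 100% = wells without cells with DMSO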
PvdQ inh: P. aeruginosa PvdQ acylase inhibition | purified PvdQ acylase, fluorescence plate reader | inhibition, % at 10 µM | AID 488965 | 340,000 compounds, 0.063% hits; in the data active = inhibition above about 30%, passing the limit was not always enough;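 also: 0% = vehicle neutral wells and 100% = reference inhibitor wells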
HTR5A inv ag: inverse agonist of human HTR5A in OPRM1-OPRD1 counter-screen. P47898. AID 504634. HTR5A cell line, luminescence, inverse agonism. 340,000 compounds, 0.083% hits. inhibition, % at 9.3 µM; in the data active = inhibition mostly above about 23%, no sharp cut-off; inactive = mostly below about 18%;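 also: 0% = cells with DMSO and 100% = no-cell wells with DMSO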
Target sequence (P47898 whole entry, looked up): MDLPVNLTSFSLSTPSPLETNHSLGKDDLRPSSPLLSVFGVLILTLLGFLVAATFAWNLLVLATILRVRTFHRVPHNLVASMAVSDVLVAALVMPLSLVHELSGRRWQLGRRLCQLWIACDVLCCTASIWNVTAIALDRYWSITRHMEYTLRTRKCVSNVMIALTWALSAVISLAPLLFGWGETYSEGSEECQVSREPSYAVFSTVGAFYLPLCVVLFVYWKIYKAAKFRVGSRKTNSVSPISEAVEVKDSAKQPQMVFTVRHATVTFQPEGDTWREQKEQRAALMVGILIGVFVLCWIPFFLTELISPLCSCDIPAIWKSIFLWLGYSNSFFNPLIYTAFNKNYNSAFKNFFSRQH
OPRM1-OPRD1 ag: agonists of human mu-delta opioid receptor heterodimerization; P35372+P41143; cells, OPRM1-OPRD1 heterodimerization, luminescence; activation, % at 9.3 µM; 340,000 compounds, 0.3% hits; AID 504326; in the data active = activation above about 18%;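 also: 0% = vehicle-treated cells and 100% = reference agonist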
HTR5A ag ctr: HTR5A agonism, opioid heterodimer counter-screen; activation, % at 9.3 µM; HTR5A agonist assay, luminescence, cell-based; P47898; AID 504692; 340,000 compounds, 0.61% hits; in the data active = activation mostly above about 9.5%, no sharp cut-off; inactive = mostly below about 7.6%;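 also: 0% = cells with vehicle only and 100% = reference agonist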
Yeast superoxide: lowers age-related superoxide in aged yeast cells | S. cerevisiae aged cells, superoxide DHE fluorescence; stronger effect = lower value | 330,000 compounds, 0.18% hits | superoxide response (% of plate mean), % at 10 µM | AID 2690;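 active = superoxide response under a set limit, about three screen SD below normal, cut at about 65% in these data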;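 also: yeast aged for seven days with compound at 30 °C before DHE staining; 100% = average MFI of all compound-treated wells on the plate with controls excluded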
An asterisk follows results filed as active; nt = no result given.

SMILES	OPRM1-OPRD1 inv	PvdQ inh	HTR5A inv ag	OPRM1-OPRD1 ag	HTR5A ag ctr	Yeast superoxide
N#CC(c1ccccc1)c1cccc(Cl)n1 (stereo unspecified)	nt	103*	nt	nt	nt	77
COc1ccc(-n2nnnc2-c2cccnc2)cc1	-17	3	-20	3	10*	93
COc1ccc(Cl)cc1S(=O)(=O)NC(C)C(=O)NCc1cccnc1 (stereo unspecified)	1	-12	1	0	0	95
NC(=O)CN1CCN(c2cccc(Cl)c2)CC1	10	7	0	-2	14*	92
COc1ccc(-c2csc(NC(=O)C3=NN(c4ccccc4)C(=O)CC3)n2)cc1	7	-4	-27	-1	10*	95
Cc1cc(NC(=O)c2ccc(S(=O)(=O)N(C)CC3CCCO3)cc2)no1 (stereo unspecified)	6	3	1	-1	0	91
CC(=O)Nc1sc(N/N=C/c2ccc(O)cc2)nc1-c1ccc(C)cc1	4	15	0	-1	0	123
Cc1cc(N2CCN(c3ccccc3)CC2)nc(NCc2ccccc2)n1	11	7	-4	-2	-3	99
Cc1cc(C)cc(N2CC(C(=O)NC3CCCCC3)CC2=O)c1 (stereo unspecified)	11	4	-10	-2	-2	100
O=C(c1ccc(Cl)c(S(=O)(=O)N2CCOCC2)c1)N1CCN(c2ccccn2)CC1	14	-1	-8	-4	-1	101
COc1ccccc1N(CC(=O)NCCSc1ccccn1)S(=O)(=O)c1ccccc1	-10	-16	-47	1	12*	95
COc1ccc(C)c2sc(N(CCCN(C)C)C(=O)c3ccc(S(=O)(=O)N4CCc5ccccc5C4)cc3)nc12	-148	-8	-18	30*	21*	82
C/C(Cn1nc([N+](=O)[O-])cc1C)=N\NC(=O)COc1ccc(Cl)cc1Cl	-16	-10	-12	2	1	55*
NC(=O)c1ccc(SCC(=O)OCC(=O)NC2CCCCCCC2)c([N+](=O)[O-])c1	6	-10	15	-1	0	87
COc1ccc(NC(=O)C(=O)c2cn(CC(=O)N3CCCC3)c3ccccc23)cc1	12	-5	-9	-2	2	82
Cc1cc(NC(=O)CSc2ccc(Cl)cc2)no1	2	-16	-11	0	1	105
CC1CC(=O)Nc2ccccc2N1C(=O)COc1cc(Cl)ccc1Cl (stereo unspecified)	5	4	-21	-1	8	87
Cc1ccsc1C(=O)Nc1cc(C(C)(C)C)nn1-c1ccccc1	-3	4	22	1	14*	102
CC(C)C(C)(C#N)NC(=O)COC(=O)C1CCN(S(=O)(=O)c2ccc3c(c2)OCCO3)CC1 (stereo unspecified)	4	1	-10	-1	2	nt
Cc1c(CCOC(=O)c2cc([N+](=O)[O-])cc([N+](=O)[O-])c2)sc[n+]1CC(=O)c1ccccc1	-25	-21	-18	5	6	119
COC(=O)c1c(NC(=O)CCC(=O)O)sc2c1CCCCC2	6	-13	-7	-1	14*	87
CC(C)C[C@H](NC(=O)c1nc[nH]c1C(=O)NC1CCN(C(=O)OC(C)(C)C)CC1)C(=O)OC(C)(C)C	-42	-10	5	7	0	nt
CCOc1ccc(CC(=O)Nc2sc(Cc3ccccc3)cc2C(N)=O)cc1OCC	-14	-1	-49	2	9.6*	86
Cc1nc(SCC(=O)NCC2CCCO2)[nH]c(=O)c1C (stereo unspecified)	-13	8	3	2	-1	97
O=C(Nc1cccnc1)c1ccc(Cl)c(S(=O)(=O)N2CCOCC2)c1	4	-8	0	-1	0	101
SMILES	OPRM1-OPRD1 inv	PvdQ inh	HTR5A inv ag	OPRM1-OPRD1 ag	HTR5A ag ctr	Yeast superoxide
Cc1ccc2c(c1C)NC(=O)C21N2CCCC2C(C(=O)c2ccc3ccccc3c2)C12C(=O)Nc1ccccc12 (stereo unspecified)	4	-19	4	-1	-1	nt
NC[C@H](Cc1ccccc1)NCCCCC1CCCCC1	-4	-5	-14	1	-1	99
O=C(N/N=C/c1ccccn1)c1ccc(NC(=O)c2ccc(F)cc2)cc1	-80	0	-24	13	14*	110
N#CCn1c(C2CCCCC2)nc2ccccc2c1=O	-2	35*	-7	0	3	109
CCN(CC)CCNCc1cc(Cl)c(OCC(=O)Nc2ccccc2)c(OC)c1	1	-12	4	0	0	77
COc1cc(C)ccc1OCCOCCOc1cccc2ccc(C)nc12	-16	8	-24	3	8.7*	83
CN(C)c1ccc(C(=O)/C=C/c2cccnc2)cc1	13	11	-34	-3	9.2*	101
CC(=O)Oc1ccccc1C(=O)Nc1ccccc1C(=O)N1CCCCC1	5	-3	-15	-1	0	96
Cc1ccc(/C=C(\C#N)c2nc3ccccc3[nH]2)s1	3	-1	21	-1	-1	95
O=C(CN1C(=O)NC2(CCCC2)C1=O)Nc1ccc(F)c([N+](=O)[O-])c1	0	-7	4	0	-2	122
CCOc1ccc(/C=N/NC(=O)Cc2cccs2)cc1	nt	nt	nt	nt	nt	88
O=C(O)CC(Cc1ccc(Cl)cc1)C(=O)Nc1ccccc1 (stereo unspecified)	7	2	-38	-1	10*	100
CNC(=O)COC(=O)c1ccc2c(c1)S(=O)(=O)c1ccccc1C2=O	-33	-15	-5	6	2	101
CC(=O)Nc1ccc2nc3ccccc3nc2c1	4	4	5	-1	9	52*
Cc1ccc(Nc2cc(C)nn2-c2nc(C)cc(=O)[nH]2)cc1	55*	0	-3	-9	-7	74
O=C(Nc1ccc(-c2nc3ccccc3[nH]2)cc1)c1ccc2c(c1)OCO2	-47	18	9	10	13*	89
Cc1cccc(NC(=O)Nc2ccc3c(c2)CCC3)c1	-27	-14	-1	7	0	100
CCCCn1c(SCC(=O)Nc2sc3c(c2C(N)=O)CCC3)nnc1-c1ccccc1	-13	9	-25	2	14*	80
O=S(=O)(c1ccc2c(c1)C(O)c1ccccc1CC2)C(F)(F)F (stereo unspecified)	-39	14	-32	7	13*	96
CN(C(=O)CCn1c(=S)oc2ccccc21)c1ccc(F)cc1	-8	36*	11	1	-4	91

Screening results (PubChem BioAssay)
